Results as given in PubChem BioAssay AID1159580 (chemical genetic matrix, 2015).
In all, about 5,500 compounds went through this assay and about 2,000 (36%) were called active. Roughly 18% stayed inconclusive and do not appear here. Rule as the data show it: active = normalized growth mostly below about 0.91 (no sharp cut-off); inconclusive = no clear call, values can overlap the other calls; inactive = mostly above about 0.92. The list shows a part of the results.

Assay: chemical genetic growth profiling, strain panel (AID 1159580);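 also: tested at 20 µM; growth read once vehicle control cultures reached saturation at 30 °C; 1 = growth at the plate median or of vehicle wells; lower values mean less growth of the strain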
Details: growth OD

Measured: normalized growth

Oc1cccc(O)c1
inactive: S. cerevisiae deletion strains, locus YJR066W, strain TOR1, active compounds read low 0.971 | S. cerevisiae deletion strains, locus YJR075W, strain HOC1, active compounds read low 1.01 | S. cerevisiae deletion strains, locus YKL009W, strain mrt4, active compounds read low 0.98 | S. cerevisiae deletion strains, locus YKL068W, active compounds read low 0.997 | S. cerevisiae deletion strains, locus YKL085W, strain MDH1 (second series), active compounds read low 0.994 | S. cerevisiae deletion strains, locus YKL085W, strain MDH1, active compounds read low 0.994 | S. cerevisiae deletion strains, locus YKL160W, strain elf1, active compounds read low 1.02 | S. cerevisiae deletion strains, locus YKL190W, strain CNB1, active compounds read low 1.01 | S. cerevisiae deletion strains, locus YKR001C, strain vps1, active compounds read low 0.98 | S. cerevisiae deletion strains, locus YKR026C, strain gcn3, active compounds read low 0.967 | S. cerevisiae deletion strains, locus YKR091W, strain srl3, active compounds read low 0.979 | S. cerevisiae deletion strains, locus YLL001W, strain dnm1, active compounds read low 0.993 | S. cerevisiae deletion strains, locus YLL026W, active compounds read low 1.01 | S. cerevisiae deletion strains, locus YLL041C, strain sdh2, active compounds read low 0.979 | S. cerevisiae deletion strains, locus YLR027C, strain aat2, active compounds read low 0.992 | S. cerevisiae deletion strains, locus YLR039C, strain RIC1, active compounds read low 1.01 | S. cerevisiae deletion strains, locus YLR058C, strain SHM2, active compounds read low 1.01 | S. cerevisiae deletion strains, locus YLR102C, strain apc9, active compounds read low 0.993 | S. cerevisiae deletion strains, locus YLR113W, strain HOG1, active compounds read low 1.01 | S. cerevisiae deletion strains, locus YLR221C, strain rsa3, active compounds read low 0.962 | S. cerevisiae deletion strains, locus YLR258W, strain gsy2, active compounds read low 0.956 | S. cerevisiae deletion strains, locus YLR262C, strain YPT6 (second series), active compounds read low 1 | S. cerevisiae deletion strains, locus YLR262C, strain YPT6, active compounds read low 1.02 | S. cerevisiae deletion strains, locus YLR268W, strain sec22, active compounds read low 0.974 | S. cerevisiae deletion strains, locus YLR320W, strain mms22, active compounds read low 0.944 | S. cerevisiae deletion strains, locus YLR330W, strain CHS5, active compounds read low 1.01 | S. cerevisiae deletion strains, locus YLR342W, strain FKS1 (second series), active compounds read low 0.995 | S. cerevisiae deletion strains, locus YLR342W, strain FKS1, active compounds read low 1 | S. cerevisiae deletion strains, locus YLR357W, strain rsc2, active compounds read low 0.977 | S. cerevisiae deletion strains, locus YLR370C, strain arc18, active compounds read low 0.992 | S. cerevisiae deletion strains, locus YLR371W, strain rom2, active compounds read low 0.992 | S. cerevisiae deletion strains, locus YLR384C, strain iki3, active compounds read low 0.997 | S. cerevisiae deletion strains, locus YLR418C, strain cdc73, active compounds read low 0.961 | S. cerevisiae deletion strains, locus YML016C, strain PPZ1, active compounds read low 1 | S. cerevisiae deletion strains, locus YML032C, strain rad52, active compounds read low 0.983 | S. cerevisiae deletion strains, locus YML120C, strain ndi1, active compounds read low 0.986 | S. cerevisiae deletion strains, locus YML124C, strain tub3, active compounds read low 0.991 | S. cerevisiae deletion strains, locus YMR058W, strain fet3, active compounds read low 0.972 | S. cerevisiae deletion strains, locus YMR078C, strain ctf18, active compounds read low 0.989 | S. cerevisiae deletion strains, locus YMR125W, strain sto1, active compounds read low 0.932 | S. cerevisiae deletion strains, locus YMR129W, active compounds read low 0.974 | S. cerevisiae deletion strains, locus YMR205C, strain PFK2, active compounds read low 0.991 | S. cerevisiae deletion strains, locus YMR223W, strain ubp8, active compounds read low 0.991 | S. cerevisiae deletion strains, locus YMR231W, strain pep5, active compounds read low 0.985 | S. cerevisiae deletion strains, locus YMR263W, strain SAP30, active compounds read low 1.01 | S. cerevisiae deletion strains, locus YMR307W, strain GAS1, active compounds read low 0.989 | S. cerevisiae deletion strains, locus YNL067W, strain RPL9B, active compounds read low 1.02 | S. cerevisiae deletion strains, locus YNL071W, strain lat1, active compounds read low 0.969 | S. cerevisiae deletion strains, locus YNL183C, strain NPR1, active compounds read low 0.951 | S. cerevisiae deletion strains, locus YNL209W, strain ssb2, active compounds read low 0.973 | S. cerevisiae deletion strains, locus YNL233W, strain BNI4, active compounds read low 1.01 | S. cerevisiae deletion strains, locus YNL248C, strain rpa49, active compounds read low 0.957 | S. cerevisiae deletion strains, locus YNL250W, strain rad50, active compounds read low 0.985 | S. cerevisiae deletion strains, locus YNL271C, strain bni1, active compounds read low 0.991 | S. cerevisiae deletion strains, locus YNL298W, strain CLA4, active compounds read low 0.978 | S. cerevisiae deletion strains, locus YNL307C, strain MCK1, active compounds read low 0.988 | S. cerevisiae deletion strains, locus YNL322C, strain KRE1 (second series), active compounds read low 0.967 | S. cerevisiae deletion strains, locus YNR049C, strain mso1, active compounds read low 0.971 | S. cerevisiae deletion strains, locus YNR052C, strain pop2, active compounds read low 0.99 | S. cerevisiae deletion strains, locus YOL006C, strain TOP1, active compounds read low 1.03 | S. cerevisiae deletion strains, locus YOL012C, strain htz1 0.68 | S. cerevisiae deletion strains, locus YOL147C, strain pex11, active compounds read low 0.995 | S. cerevisiae deletion strains, locus YOR001W, strain rrp6, active compounds read low 1.01 | S. cerevisiae deletion strains, locus YOR061W, strain CKA2, active compounds read low 1.01 | S. cerevisiae deletion strains, locus YOR069W, strain VPS5, active compounds read low 1 | S. cerevisiae deletion strains, locus YOR070C, strain gyp1, active compounds read low 0.979 | S. cerevisiae deletion strains, locus YOR080W, strain dia2, active compounds read low 0.987 | S. cerevisiae deletion strains, locus YOR083W, strain WHI5, active compounds read low 0.986 | S. cerevisiae deletion strains, locus YOR106W, strain vam3, active compounds read low 0.983 | S. cerevisiae deletion strains, locus YOR136W, strain idh2, active compounds read low 0.988 | S. cerevisiae deletion strains, locus YOR144C, strain elg1, active compounds read low 0.98 | S. cerevisiae deletion strains, locus YOR184W, strain ser1, active compounds read low 0.977 | S. cerevisiae deletion strains, locus YOR231W, strain MKK1, active compounds read low 1.02 | S. cerevisiae deletion strains, locus YOR265W, strain rbl2, active compounds read low 0.987 | S. cerevisiae deletion strains, locus YOR270C, strain vph1, active compounds read low 0.969 | S. cerevisiae deletion strains, locus YOR290C, strain snf2, active compounds read low 0.922 | S. cerevisiae deletion strains, locus YOR316C, strain cot1, active compounds read low 0.995 | S. cerevisiae deletion strains, locus YPL051W, strain arl3, active compounds read low 1 | S. cerevisiae deletion strains, locus YPL055C, strain LGE1, active compounds read low 1.03 | S. cerevisiae deletion strains, locus YPL078C, strain atp4, active compounds read low 1 | S. cerevisiae deletion strains, locus YPL106C, strain sse1, active compounds read low 0.926 | S. cerevisiae deletion strains, locus YPL240C, strain hsp82, active compounds read low 0.995 | S. cerevisiae deletion strains, locus YPL241C, strain CIN2, active compounds read low 1.01 | S. cerevisiae deletion strains, locus YPL256C, strain CLN2, active compounds read low 1.06 | S. cerevisiae deletion strains, locus YPR119W, strain clb2, active compounds read low 0.959 | S. cerevisiae deletion strains, locus YPR141C, strain kar3, active compounds read low 0.988 | S. cerevisiae deletion strains, locus YPR163C, strain tif3, active compounds read low 0.993 | S. cerevisiae deletion strains, locus YPR167C, strain met16, active compounds read low 0.995 | S. cerevisiae deletion strains, strain wtn01, active compounds read low 0.979 | S. cerevisiae strains, strain wild type, active compounds read low 1
